# AddAB inh: less growth of phage-infected E. coli with AddAB; E. coli expressing H. pylori AddAB, absorbance growth; inhibition, % at 11.9 µM; 0.29% of 330,000 active; AID 435030; in the data active = inhibition above about 12%;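 also: 0% = vehicle wells of infected cells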
# Tat transport: blocks Tat-dependent protein export in E. coli | E. coli MC4100 TorA-mCherry Tat export, fluorescence | inhibition, % at 10 µM | 0.036% of 340,000 active;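 active = mean replicate inhibition at least 50% and at least half of replicates individually reaching 50%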;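 also: exported cargo escapes ClpAP degradation while cytoplasmic cargo is degraded and loses fluorescence; 0% = median of neutral control wells and 100% = median of NaSCN control wells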
# E coli growth-1: bacterial growth inhibition, counter-screen for AddAB inhibitors. AID 449728. inhibition, % at 11.9 µM. E. coli V3065 growth, OD600 absorbance, 18 h. 0.27% of 330,000 active;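 active = inhibition above the campaign's mean inhibition across all tested compounds plus 3 SD, cut at about 9.9% in these data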;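 also: uninfected addAB+ strain grown without phage in ampicillin broth; 0% = DMSO wells and 100% = ciprofloxacin 0.95 µg/ml wells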
# E coli growth-2: inhibitors of Escherichia coli growth. 0.21% of 330,000 active. OD600, 23 h; hits give low values. OD600 absorbance (no concentration beside the values). AID 1053175;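 active = OD600 absorbance below the run mean of sample wells minus 3.6 SD, in any replicate, cut at about 0.56 in these data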
# phage Ecoli inh: E. coli growth loss with phage present. inhibition, % at 11.9 µM. AID 651602. 0.26% of 360,000 active. growth absorbance; in the data active = inhibition above about 11%
# AddAB conf: growth loss of T4-infected E. coli expressing H. pylori AddAB, confirmed. shares compounds with AddAB inh. E. coli V3065 expressing H. pylori AddAB, T4 phage, OD; T4 phage with gene 2 nonsense mutations. inhibition, % at 11.9 µM. 64% of 880 active. AID 488942;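 active = mean inhibition above a set limit taken from the earlier primary screen, cut at about 13% in these data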;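 also: higher means less bacterial growth since AddAB block lets phage replicate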
# RecBCD counter: reduces growth of phage-infected RecBCD+ E. coli, AddAB inhibitor counter-screen. 73% of 880 active. AID 488955. shares compounds with AddAB inh. inhibition, % at 11.9 µM. E. coli V66 + mutant T4 phage, OD growth;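 active = mean inhibition above the mean of solvent-only control wells plus 3 SD, cut at about 4% in these data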;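 also: optical density read after an 18 h incubation at 37 °C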
# Bact viability: counter-screen for AddAB inhibitors: inhibitors of bacterial viability; AID 488956; inhibition, % at 11.9 µM; shares compounds with AddAB inh; 35% of 880 active; absorbance (AddAB counterscreen); in the data active = inhibition above about 25%
# RecBCD conf: confirmation: growth loss of phage-infected RecBCD+ E. coli (RecBCD inhibitor screen); shares compounds with phage Ecoli inh; E. coli V66 + T4 2- phage, growth OD; inhibition, % at 11.9 µM; 45% of 890 active;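 active = mean inhibition over triplicates exceeding the hit threshold derived in the original primary screen, cut at about 11% in these data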
# Ecoli viability: inhibits E. coli viability, flagging RecBCD hits as nonselective; inhibition, % at 11.9 µM; 29% of 890 active; shares compounds with phage Ecoli inh; absorbance (OD) growth; in the data active = inhibition above about 20%;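 also: E. coli strain V66 grown with compound alone and no phage infection; 0% = bacteria with DMSO vehicle only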
# AddAB counter: growth loss of phage-infected AddAB E. coli, RecBCD counter-screen. AID 651984. shares compounds with phage Ecoli inh. E. coli expressing H. pylori AddAB + T4 phage, OD growth; gene 2 mutant T4, recBCD-deleted host. inhibition, % at 11.9 µM. 45% of 890 active;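 active = mean inhibition above the solvent-only control wells' mean plus 3 SD, cut at about 22% in these data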;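 also: higher means less bacterial growth from phage killing when AddAB is blocked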
# The depositor's hits bear a star; i = inactive; x = no result given; ! = repeats disagree. An excerpt weighted towards active compounds, which were near 0.5% of everything screened.
SMILES,AddAB inh,Tat transport,E coli growth-1,E coli growth-2,phage Ecoli inh,AddAB conf,RecBCD counter,Bact viability,RecBCD conf,Ecoli viability,AddAB counter
Cc1nc2ccccc2n1/N=C/c1ccc([N+](=O)[O-])o1,100*,-7,98*,x,12*,103*,25*,103*,10,13,100*
O=C(O)CC1S/C(=N/N=C/c2ccccn2)NC1=O (stereo not drawn),22*,-7,19*,x,22*,17*,18*,15,10,13,12
COc1ccc(NC(=O)CSc2nnc(-c3ccc(F)cc3)o2)cn1,21*,-76,9,0.59,24*,29*,17*,20,21*,21*,39*
CCN1/C(=C/C(C)=C/c2sc3ccccc3[n+]2CC)Sc2ccccc21,33*,i,38*,0.21*,14*!,55*,20*,58*,23*,25*,68*
CC(=O)NC(c1ccco1)c1ccc2cccnc2c1O (stereo not drawn),4,7,-1,x,x,x,x,x,x,x,x
O=c1[nH]c(=O)n([C@H]2C[C@H](O)[C@@H](CO)O2)cc1C(F)(F)F,13*,16,9,x,11*,40*,9.6*,13,17*,13,26*
Cc1ccc(/C=N/NC(=O)Cc2cccn2C)s1,0,-3,-2,x,2,x,x,x,x,x,x
Oc1c(C(c2ccc(Cl)cc2)N2CCCC2)cc(Cl)c2cccnc12 (stereo not drawn),17*,-3,24*,0.59,20*,3,8.4*,1,7,8,7
O=C(CC1CCCC1)NNC(=O)c1ccccc1O,x,x,x,x,0,x,x,x,x,x,x
O=c1cc2oc3cc(O)c(O)cc3c(-c3ccccc3O)c-2cc1O,x,1,x,0.72,x,x,x,x,x,x,x
CCN(CC)S(=O)(=O)c1cccc(NC(=O)CC2CCCC2)c1,2,25,1,0.7,1,x,x,x,x,x,x
CC(=O)c1sc2nsc(SCCN3CCOCC3)c2c1N,-2,x,-1,0.63,-1,x,x,x,x,x,x
CCn1cc(C(=O)O)c(=O)c2cc(F)c(N3CCN(C(=S)NC(=O)c4ccccc4)CC3)cc21,101*,21,101*,0.077*,82*,99*,100*,103*,100*,100*,100*
CCn1c2c(c(=N)c3c1CCC3)CCCC2,-2,x,2,0.67,2,x,x,x,x,x,x
COc1ccc(OC)c(C2=NO[C@@](CC(=O)O)(C(=O)Nc3ccc4c(c3)OCCO4)C2)c1,3,-5,-3,0.57,3,x,x,x,x,x,x
O=C(CN1C(=O)S/C(=C\c2ccccc2)C1=O)NNC(=O)c1ccccc1O,19*,-8,17*,0.7,14*,16*,14*,12,6,7,7
CCC(=O)NC(c1ccco1)c1cc(Cl)c2cccnc2c1O (stereo not drawn),16*,4,15*,0.71,13*,5,11*,1,2,4,18
O=C(N/N=C/c1ccc([N+](=O)[O-])o1)c1ccncc1,94*,x,18*,x,23*,97*,19*,33*,16*,19,64*
c1cc(-c2ccoc2)n2ccnc2c1,x,x,x,x,-2,x,x,x,x,x,x
CC(=O)NC(c1cc(Cl)c2cccnc2c1O)C(C)C (stereo not drawn),4,0,-1,0.67,8,x,x,x,x,x,x
O=C(NNC(=O)c1ccco1)c1ccccc1,3,3,1,0.72,4,x,x,x,x,x,x
O=C(CCNC(=O)c1ccco1)Nc1ccccc1,5,27,1,0.61,1,x,x,x,x,x,x
COc1cc(-c2nnc(SCc3cc(=O)oc4cc(O)c(O)cc34)o2)cc(OC)c1OC,18*,-3,18*,0.63,16*,18*,16*,18,7,8,8
O=C(NNC(=O)c1cc2ccccc2o1)c1ccncc1,-2,5,-1,0.64,4,x,x,x,x,x,x
CCOc1ccc2oc(C(=O)NNC(=O)c3ccccc3O)c(C)c2c1,25*,-8,26*,0.68,21*,15*,20*,15,8,11,20
SMILES,AddAB inh,Tat transport,E coli growth-1,E coli growth-2,phage Ecoli inh,AddAB conf,RecBCD counter,Bact viability,RecBCD conf,Ecoli viability,AddAB counter
CCC(=O)NC(c1ccc(C)cc1)c1ccc2cccnc2c1O (stereo not drawn),24*,-3,29*,x,24*,22*,24*,17,15*,21*,29*
Cn1c(=NC(=O)CSCC(=O)N2CCCC2)sc2ccccc21,3,-2,0,0.72,2,x,x,x,x,x,x
CCC(NC(=O)NNC(N)=S)(C(F)(F)F)C(F)(F)F,2,2,0,0.68,2,x,x,x,x,x,x
CCC1CCCCN1CCCNC(=O)c1ccc(CS(=O)(=O)Cc2ccc(Cl)cc2)o1 (stereo not drawn),3,-2,2,0.65,2,x,x,x,x,x,x
O=c1cnnc(N/N=C/c2ccccn2)[nH]1,53*,-23,41*,x,42*,38*,44*,34*,37*,47*,47*
CN1CCN(c2nc3ccccn3c(=O)c2C=O)CC1,0,0,-1,0.63,x,x,x,x,x,x,x
CCc1nnc(NS(=O)(=O)c2ccc(N=CC3=C(O)CC(C)(C)CC3=O)cc2)s1,17*,-4,11*,0.69,14*,11,5.9*,16,8,4,21*
Nc1c(Cl)ncnc1N/N=C/c1ccc2ccccc2n1,27*,-2,24*,x,26*,23*,18*,21,11*,12,20
Nc1ncn([C@@H]2O[C@H](CO)[C@@H](O)[C@H]2O)c(=O)n1,96*,-2,93*,x,62*,91*,29*,94*,48*,56*,103*
CCn1cc(C(=O)Nc2ncccc2O)c(=O)c2cc(F)c(N3CCN(C(=O)c4ccco4)CC3)cc21,93*,-5,64*,0.11*,15*,102*,4.9*,77*,3,3,86*
